HTR5A inv ctr: inverse agonist of human HTR5A in OPRM1-OPRD1 counter-screen. P47898. HTR5A cell line, luminescence, inverse agonism. inhibition, % at 9.3 µM. 340,000 compounds, 0.083% hits. AID 504634; in the data active = inhibition mostly above about 23%, no sharp cut-off; inactive = mostly below about 18%
MOR-DOR ag: agonists of human mu-delta opioid receptor heterodimerization; cells, OPRM1-OPRD1 heterodimerization, luminescence; activation, % at 9.3 µM; 340,000 compounds, 0.3% hits; AID 504326
HTR2A ag: mouse HTR2A agonism via beta-arrestin recruitment. CHO-K1 mHTR2A beta-arrestin complementation, luminescence; percent of 30 µM serotonin response. AID 624169. activation, % at 7.6 µM. 360,000 compounds, 0.66% hits. P35363;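 active = activation above a run cutoff, the mean activation of all tested compounds plus 3 SD, cut at about 14% in these data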
MOR-DOR inv ag: inverse agonists of human mu-delta opioid receptor heterodimerization | inhibition, % at 9.3 µM | cell-based MOR-DOR heterodimer luminescence, inverse agonism | 340,000 compounds, 0.21% hits | AID 504357; in the data active = inhibition above about 22%, passing the limit was not always enough
HTR5A ag: HTR5A agonism, opioid heterodimer counter-screen. HTR5A agonist assay, luminescence, cell-based. activation, % at 9.3 µM. 340,000 compounds, 0.61% hits. AID 504692; in the data active = activation mostly above about 9.5%, no sharp cut-off; inactive = mostly below about 7.6%
sPLA2-III inh: Inhibits HGIII-sPLA2 liposome hydrolysis, primary screen | Q9NZ20 | QFRET BODIPY PC-A2 liposome hydrolysis, fluorescence | inhibition, % at 12.2 µM | 370,000 compounds, 0.56% hits | AID 743126;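 active = inhibition above mean plus 3 SD of compounds lying within the high and low control bounds, cut at about 19% in these data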
Target sequence (Q9NZ20 whole entry, looked up): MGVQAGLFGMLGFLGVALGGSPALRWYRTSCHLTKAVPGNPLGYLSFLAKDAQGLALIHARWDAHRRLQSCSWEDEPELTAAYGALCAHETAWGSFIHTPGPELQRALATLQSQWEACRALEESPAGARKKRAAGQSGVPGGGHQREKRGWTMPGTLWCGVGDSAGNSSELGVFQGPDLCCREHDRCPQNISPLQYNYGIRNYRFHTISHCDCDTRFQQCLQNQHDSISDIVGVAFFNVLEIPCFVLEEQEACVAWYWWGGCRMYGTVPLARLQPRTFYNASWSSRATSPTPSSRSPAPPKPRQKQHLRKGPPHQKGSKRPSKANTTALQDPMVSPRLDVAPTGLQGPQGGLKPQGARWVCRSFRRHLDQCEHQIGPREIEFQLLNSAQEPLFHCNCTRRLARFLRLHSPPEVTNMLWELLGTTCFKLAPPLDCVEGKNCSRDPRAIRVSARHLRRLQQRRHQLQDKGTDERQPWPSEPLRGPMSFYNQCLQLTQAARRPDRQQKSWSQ
OPRM1-D1 ag cf: OPRM1-OPRD1 heterodimer agonism, confirmation | shares compounds with MOR-DOR ag | cells, MOR-DOR heterodimerization, luminescence complementation | activation, % at 9.3 µM | 830 compounds, 45% hits | AID 504904
HTR5A ag counter: counter-screen for OPRM1-OPRD1 agonists: human HTR5A agonism; HTR5A agonist counterscreen, cell luminescence; activation, % at 9.3 µM; AID 504905; 830 compounds, 8% hits; shares compounds with MOR-DOR ag; in the data active = activation above about 17%
MOR-DOR inv conf: confirmation of human OPRM1-OPRD1 heterodimerization inverse agonists | shares compounds with MOR-DOR inv ag | cells expressing OPRM1/OPRD1 heterodimer, luminescence | inhibition, % at 9.3 µM | 580 compounds, 20% hits | AID 504900; in the data active = inhibition above about 32%
HTR5A inv count: inverse agonist of human HTR5A in OPRM1-OPRD1 counter-screen; shares compounds with MOR-DOR inv ag; HTR5A-expressing cells, luminescence, inverse agonism; inhibition, % at 9.3 µM; 580 tested, under 10 active; call rule not given here
MOR ag counter: OPRM1 agonism in mouse HTR2A counterscreen; shares compounds with HTR2A ag; U2OS OPRM1 beta-arrestin PathHunter, luminescence; DMSO 0%, DAMGO 9.3 µM 100%; activation, % at 9.3 µM; 2,300 compounds, 5.3% hits; AID 624380;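 active = mean activation above the mean of DMSO-only wells plus 3 SD, cut at about 0.5% in these data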
m5-HT2A ag conf: mouse HTR2A agonism confirmed. shares compounds with HTR2A ag. activation, % at 7.6 µM. 2,300 compounds, 19% hits. CHO-K1 PathHunter beta-arrestin recruitment, luminescence; DMSO 0%, 30 µM serotonin 100%. AID 624381;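 active = mean activation across triplicates above the hit threshold derived in the original primary screen, cut at about 15% in these data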
hGIII sPLA2 conf: human GIII-sPLA2 inhibition, confirmation; shares compounds with sPLA2-III inh; inhibition, % at 12.2 µM; 2,000 compounds, 34% hits; recombinant hGIII-sPLA2, BODIPY PC-A2 QFRET fluorescence;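 active = mean inhibition across triplicates above the hit cutoff set in the earlier primary screen, cut at about 19% in these data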
535nm interf: counter-screen for HGIII-sPLA2 inhibitors: 535nm fluorescence interference. shares compounds with sPLA2-III inh. BODIPY FL product fluorescence interference, QFRET. inhibition, % at 12.2 µM. 2,000 compounds, 8.5% hits. AID 743282;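 active = average inhibition above the solvent-only control mean plus 3 SD, cut at about 6% in these data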
Each line names hits and unclear results; the compound was inactive in the other large screens (follow-up assays come after a bar, where shown); ! = not active in a repeat. Sampled rows, rich in hits. Any-hit rate of the full collection: about 2.2%. Rule as the data show it, unless noted: active = activation above about 18%; inactive = the rest.

COc1ccc(C2Nc3ccccc3C(=O)N2Cc2cccnc2)cc1COc1c(C)cccc1C (stereo unspecified)	none (no result: HTR5A inv ctr, MOR-DOR ag, HTR2A ag, MOR-DOR inv ag, HTR5A ag)
COc1ccc(C(=O)Cc2nnc(C)s2)c(OC)c1	MOR-DOR inv ag 77.6 | MOR-DOR inv conf 37.0 | HTR5A inv count inactive
O=C1C(=O)N(Cc2cccs2)c2ccccc21	MOR-DOR inv ag 48.4 | MOR-DOR inv conf inactive | HTR5A inv count inactive
O=S(=O)(CCN1CCOCC1)c1ccccc1	none
Cc1ccc(NCN2C(=O)C(=O)c3ccccc32)nc1	MOR-DOR inv ag 70.0 | MOR-DOR inv conf 59.0 | HTR5A inv count inactive
S=C(Nc1ccc(Cl)c(Cl)c1)Nc1nnc(-c2ccncc2)s1	none (no result: HTR5A inv ctr, MOR-DOR ag, HTR2A ag, MOR-DOR inv ag, HTR5A ag)
O=C(COC(=O)CN1C(=O)C(=O)c2ccccc21)OCN1C(=O)c2ccccc2C1=O	MOR-DOR inv ag 40.2 | MOR-DOR inv conf inactive | HTR5A inv count inactive
CC(Oc1ccccc1)C(=O)N=Nc1c(O)[nH]c2ccc([N+](=O)[O-])cc12 (stereo unspecified)	MOR-DOR inv ag 45.4 | MOR-DOR inv conf inactive | HTR5A inv count inactive
O=C(CN1C(=O)C(=O)c2ccccc21)NC1CCCCC1	MOR-DOR inv ag 47.5 | MOR-DOR inv conf 47.5 | HTR5A inv count inactive
CC(=O)Nc1ccc(S(=O)(=O)NC2=C(N3CCN(Cc4ccccc4)CC3)C(=O)c3ccccc3C2=O)cc1	MOR-DOR ag 55.5, sPLA2-III inh 21.1! | OPRM1-D1 ag cf 69.2 | HTR5A ag counter inactive | hGIII sPLA2 conf 25.1 | 535nm interf inactive
COc1ccccc1NC(=O)OC1CC2CC1[C@H]1CCCCN1[C@H]2C (stereo partly specified)	none (no result: HTR5A inv ctr, MOR-DOR ag, HTR2A ag, MOR-DOR inv ag, HTR5A ag)
O=C1Nc2ccc(Cl)cc2C12Nc1ccccc1-c1nnc(SCc3ccccc3F)nc1O2 (stereo unspecified)	MOR-DOR inv ag 50.2 | MOR-DOR inv conf inactive | HTR5A inv count inactive
COc1ccc(C(=O)OCCN2CCN(C3CN(Cc4cn(Cc5cccc(C)c5)nn4)S(=O)(=O)C3)CC2)cc1OC (stereo unspecified)	none (no result: HTR5A inv ctr, MOR-DOR ag, HTR2A ag, MOR-DOR inv ag, HTR5A ag)
O=[N+]([O-])c1ccc(O)c(C=NNc2ccc(S(=O)(=O)O)cc2)c1	MOR-DOR inv ag 31.2 | MOR-DOR inv conf inactive | HTR5A inv count inactive
FC(F)(F)c1ccccc1Cc1c(-c2ccco2)nc2c3ccccc3ccn12	none (no result: HTR5A inv ctr, MOR-DOR ag, HTR2A ag, MOR-DOR inv ag, HTR5A ag)
O=C(O)/C=C/C(=O)N1CCN(c2ccccc2F)CC1	none
Cc1ccc(C(=O)COC(=O)CN2C(=O)C3C4C=CC(C4)C3C2=O)cc1[N+](=O)[O-] (stereo unspecified)	MOR-DOR inv ag 37.5 (no result: sPLA2-III inh) | MOR-DOR inv conf inactive | HTR5A inv count inactive
O=C1Nc2ccccc2C1=Nc1ccc(-c2nnc3n2CCCCC3)cc1	MOR-DOR inv ag 35.4 | MOR-DOR inv conf 39.5 | HTR5A inv count inactive
O=C1C(=O)N(CCS(=O)(=O)c2ccccc2)c2ccccc21	MOR-DOR inv ag 58.3 | MOR-DOR inv conf inactive | HTR5A inv count inactive
COc1ccc(C(=O)C2(C(=O)NCCO)CC(c3ccccn3)=NO2)cc1 (stereo unspecified)	none (no result: HTR5A inv ctr, MOR-DOR ag, HTR2A ag, MOR-DOR inv ag, HTR5A ag)
O=C(CNC(=O)c1ccc(Br)o1)OCC(=O)c1cccc([N+](=O)[O-])c1	HTR5A inv ctr 35.7, MOR-DOR inv ag 83.5 | MOR-DOR inv conf inactive | HTR5A inv count inactive
CC(=O)c1ccc(OCCCC(=O)NCC(c2ccco2)N(C)C)cc1 (stereo unspecified)	none
Cn1nnc(NC(=S)NC(=O)c2cccc3c(Br)cccc23)n1	MOR-DOR inv ag 33.1 | MOR-DOR inv conf inactive | HTR5A inv count inactive
COc1c(C(=O)NC(=S)Nc2nnn(C)n2)cc2ccccc2c1Br	none
CCOC(=O)c1c2c(n(Cc3ccccc3)c1C)C(=O)C(=O)c1ccccc1-2	MOR-DOR ag 19.5, HTR2A ag 15.2 | OPRM1-D1 ag cf inactive | HTR5A ag counter inactive | MOR ag counter 1.8 | m5-HT2A ag conf inactive
COc1ccc(NC(=O)CCOc2ccccc2)cc1	none
CSCCC1NC(=S)N(Cc2ccccc2)C1=O (stereo unspecified)	MOR-DOR inv ag 41.6 | MOR-DOR inv conf inactive | HTR5A inv count inactive
COc1ccc(S(=O)(=O)n2c([N+](=O)[O-])cnc2C)cc1OC	none
Cc1ccc(NC(=O)c2cc(-c3ccc(F)cc3)on2)cc1C	none
CC(C)CNc1cccc2c1S(=O)(=O)N[C@@H](C)CO2	none (no result: HTR5A inv ctr, MOR-DOR ag, HTR2A ag, MOR-DOR inv ag, HTR5A ag)
COc1ccc(CN2CCN(CC(O)Cn3c4ccccc4c4ccccc43)CC2)cc1 (stereo unspecified)	MOR-DOR ag 20.7, HTR2A ag 19.4 | OPRM1-D1 ag cf 24.2 | HTR5A ag counter inactive | MOR ag counter 1.1 | m5-HT2A ag conf inactive
N#Cc1cccc(OC[C@@H](O)CN2CCC(C(O)(c3ccccc3)c3ccccc3)CC2)c1	none (no result: HTR5A inv ctr, MOR-DOR ag, HTR2A ag, MOR-DOR inv ag, HTR5A ag)
O=C(NNc1cc(Br)c(O)c(Br)c1)c1ccccc1	MOR-DOR inv ag 79.5 | MOR-DOR inv conf 75.0 | HTR5A inv count inactive
Cc1ccc(NC(=O)C2CC3CCC2C3)cc1 (stereo unspecified)	none (no result: HTR5A inv ctr, MOR-DOR ag, HTR2A ag, MOR-DOR inv ag, HTR5A ag)
Cc1ccc(C(=O)COC(=O)CCN2C(=O)C3C4CCC(C4)C3C2=O)cc1[N+](=O)[O-] (stereo unspecified)	MOR-DOR inv ag 54.7 | MOR-DOR inv conf 47.7 | HTR5A inv count inactive
